The record followed here is ChEMBL document CHEMBL4649986, “Chemical probes and inhibitors of bromodomains outside the BET family” (Medchemcomm, 2016).

Assay [1] addresses Bromodomain-containing protein 4 (Homo sapiens) (UniProt O60885). Particulars: Compound concentration 10.0 uM, Protein concentration 2.0 uM.
The target in assay [2] is T1, Transcription intermediary factor 1-alpha (Homo sapiens) (UniProt O15164).
T1 sequence (whole entry): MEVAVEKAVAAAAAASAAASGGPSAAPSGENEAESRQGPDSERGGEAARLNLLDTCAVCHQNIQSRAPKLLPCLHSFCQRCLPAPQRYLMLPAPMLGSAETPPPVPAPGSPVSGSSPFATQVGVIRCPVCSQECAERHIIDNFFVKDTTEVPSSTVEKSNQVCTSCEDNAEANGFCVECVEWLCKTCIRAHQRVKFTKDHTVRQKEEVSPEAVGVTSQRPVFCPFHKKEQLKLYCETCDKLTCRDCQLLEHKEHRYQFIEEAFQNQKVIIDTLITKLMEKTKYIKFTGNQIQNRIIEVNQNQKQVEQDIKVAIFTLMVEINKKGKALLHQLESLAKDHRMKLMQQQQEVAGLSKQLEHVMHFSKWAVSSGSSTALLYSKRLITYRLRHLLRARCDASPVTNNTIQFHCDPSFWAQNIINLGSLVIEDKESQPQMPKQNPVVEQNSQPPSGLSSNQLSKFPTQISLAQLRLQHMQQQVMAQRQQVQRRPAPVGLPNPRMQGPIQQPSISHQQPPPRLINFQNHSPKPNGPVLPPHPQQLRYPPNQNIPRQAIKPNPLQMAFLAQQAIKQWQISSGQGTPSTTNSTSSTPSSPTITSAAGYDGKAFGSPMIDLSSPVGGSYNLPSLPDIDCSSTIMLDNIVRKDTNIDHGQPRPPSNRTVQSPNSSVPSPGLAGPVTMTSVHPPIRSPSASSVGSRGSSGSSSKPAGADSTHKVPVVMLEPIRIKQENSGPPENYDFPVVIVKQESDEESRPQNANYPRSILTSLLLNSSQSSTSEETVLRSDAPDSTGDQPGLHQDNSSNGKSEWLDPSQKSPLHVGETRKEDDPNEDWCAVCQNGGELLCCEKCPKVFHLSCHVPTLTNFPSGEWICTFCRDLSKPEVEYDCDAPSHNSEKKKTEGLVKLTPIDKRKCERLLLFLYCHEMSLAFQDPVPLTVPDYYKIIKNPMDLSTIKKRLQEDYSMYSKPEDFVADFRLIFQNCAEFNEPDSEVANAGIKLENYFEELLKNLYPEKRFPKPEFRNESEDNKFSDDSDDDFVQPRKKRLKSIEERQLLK
Particulars: Compound concentration 10.0 uM, Protein concentration 2.0 uM.

In the case of `CCCS(=O)(=O)c1nc(NC2CC2)cc(-c2ccc3c(ccn3C3CC(C)(C)NC(C)(C)C3)c2)n1`, the values for the ΔTm in assay [1] and in assay [2] were 0.53 °C and 0.33 °C, respectively.

A word on the ΔTm: it is the change in melting temperature against a reference sample.
